# Source: PubChem BioAssay (several laboratories)
# esBAF inh – inhibitors of esBAF chromatin remodeling in mouse ES cells; Bmi1-luciferase knock-in reporter, 24 h; 100% = twice the neutral-well signal; reporter increase, % at 12.5 µM; 2% of 350,000 active; AID 602393; in the data active = activation above about 40%;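 also: 0% = median of the plate's neutral control wells and 100% = double that signal; a rise in the Bmi1 reporter signal indicates esBAF inhibition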
# MITF act – activators of MITF-driven TRPM1 promoter activity in SK-MEL-5 cells. SK-MEL-5 TRPM1-promoter luciferase, 24 h; % of positive control, neutral wells = 0. activation, % at 12.5 µM. 0.75% of 300,000 active;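 active = mean activation of at least 80% with every replicate also reaching 80%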;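 also: 0% = neutral control wells and 100% = parthenolide positive control wells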
# FXN GAA850 act – increases GAA850 frataxin promoter reporter activity. HEK293 lucGAA850 FXN promoter luciferase reporter, 24 h; percent of 10 µM SAHA response. 0.56% of 360,000 active. activation, % at 6 µM;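 active = activation above the average of all compounds screened plus 3 SD, cutoff fixed separately per campaign, cut at about 7.5% in these data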;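 also: 0% = DMSO wells and 100% = 10 µM SAHA wells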
# Wnt act – Wnt/beta-catenin pathway activation | Wnt/beta-catenin reporter cell assay, activator, plate reader | activation, % at 9.35 µM | 1.2% of 300,000 active | AID 743398; in the data active = activation above about 30%, passing the limit was not always enough;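 also: 0% = neutral control wells and 100% = positive control wells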
# Numbers without * were called inactive; ? = inconclusive; . = no result given. In the library only some 2.8% were active in any assay of this set; here they are far more common.
SMILES,esBAF inh,MITF act,FXN GAA850 act,Wnt act
Cc1noc(C)c1S(=O)(=O)Nc1ccc2c(c1)C(=O)N([C@@H](C)CO)C[C@@H](C)[C@H](CN(C)S(=O)(=O)c1cccs1)OCCCC[C@@H](C)O2,2,.,.,.
CCOC(=O)C1=C(O)/C(=C/c2ccc(OCC(=O)O)c(OCC)c2)SC1=Nc1ccc(OC)cc1,.,-5,3,-3
CC(Sc1nncn1C)C(=O)Nc1ccc(N2CCCCC2)cc1 (centres undefined),34,6,1,34*
O=S(=O)(c1cccs1)N1CCN(c2ccccc2Cl)CC1,2,12,3,4
CCCn1nnc(NC(=O)/C=C/c2ccccc2)n1,.,-1,0,1
O=C(C[C@H]1CC[C@H]2[C@@H](COC[C@H](O)CN2Cc2nccs2)O1)NCc1ccccc1,-4,.,.,.
O=S(=O)(c1cccs1)N1CN(Cc2ccco2)c2nc3ccccc3nc21,18,11,6,7
Cc1noc(C)c1NC(=O)NCC[C@@H]1CC[C@@H](NC(=O)c2ccncc2)[C@@H](CO)O1,3,.,.,.
C[C@H]1CN([C@@H](C)CO)C(=O)Cc2cc(NS(=O)(=O)c3ccccc3)ccc2O[C@@H]1CN(C)Cc1ccc2c(c1)OCO2,0,.,.,.
CCCc1ccc2oc(C(=O)NCCc3cnn(C)c3)c(C)c2c1,47*,68,5,30
CCCNC(=O)Nc1nc2ccccc2s1,.,126*,7,?
CC(=O)Nc1ccc(-c2cc(NC(C)=O)n(-c3ccccc3)n2)cc1,-7,2,2,.
C[C@@H]1CCCCO[C@@H](CN(C)C(=O)NC2CCCCC2)[C@H](C)CN([C@@H](C)CO)C(=O)c2cc(NC(=O)C3CCCCC3)ccc2O1,12,.,.,.
COCCNc1c(-c2ccc(OC)cc2)nc2ccc(Cl)cn12,.,34,7,3
COc1ccc(CNC(=O)C[C@@H]2CC[C@H]3[C@H](COc4ccc(NC(=O)C(C)C)cc4C(=O)N3C)O2)cc1,12,.,.,.
O=C(Nc1nnc(Cc2ccccc2)s1)c1ccccc1,70*,.,3,0
O=C(NC(=S)Nc1ccc2c(c1)OCCO2)c1ccccc1,2,37,1,.
Cc1ccc(NC(=O)C2OCCc3ccccc32)cc1C (centres undefined),58*,68,3,2
O=C(Nc1nnc(Cc2ccccc2)s1)c1cccs1,44*,46,3,.
CCCCN1CCc2c([nH]c3c(C)cccc23)C1=O,.,92*,6,27
CC(=O)c1c(C)[nH]c(C(=O)OCC(=O)NCc2ccc(Cl)cc2)c1C,10,.,0,1
CCOC(=O)c1nn(-c2ccccc2)cc1O,37,49,2,15
C(#CC1CCCCC1)c1ccc2c(c1)COc1c3ccccc3nn1-2,?,.,2,35*
c1ccc(N2CCN(c3cnccn3)CC2)nc1,9,.,0,.
COc1cc(C=O)ccc1OCc1cccc(Br)c1,.,?,3,42*
SMILES,esBAF inh,MITF act,FXN GAA850 act,Wnt act
Cc1ccc(OCC(=O)Nc2cccc(O)c2)cc1C,18,104*,1,49*
COC(=O)C[C@H]1C[C@H]2c3cc(NC(=O)Nc4ccc(C(F)(F)F)cc4)ccc3O[C@H]2[C@H](CO)O1,-2,.,.,.
COc1cc2c(cc1OC)-c1cc(Nc3ccccc3)nc(=O)n1CC2,.,.,4,45*
COc1ccc(NC(=O)Nc2ccc(Br)cn2)cc1OC,17,42,3,-1
O=C(NNC(=S)Nc1ccc(Cl)cc1)c1ccccc1,31,32,6,0
O=C(COC(=O)c1cccs1)c1ccc2ccccc2c1,42*,.,5,32*
O=C(Cc1nc2ccccc2[nH]1)c1ccc([N+](=O)[O-])cc1,.,59,5,58*
Cc1ccc(S(=O)(=O)N2CCN(C(=O)c3ccc(COc4ccccc4)o3)CC2)cc1,1,3,1,2
Cc1ccn2c(=O)nc(SCC(=O)c3ccccc3)nc2c1,42*,75,2,28
CO[C@@H]1CN(C)C(=O)c2ccc(NS(=O)(=O)c3ccccc3)cc2OC[C@H](C)N(Cc2cccnc2)C[C@H]1C,2,.,.,.
Cc1cc(C(=O)CSc2nc3ccccc3[nH]2)c(C)n1C,.,70,-2,62*
CCOc1cc(-c2ccccc2)nc(N)n1,47*,24,3,.
